Source: PubChem BioAssay AID1851 (National Center for Advancing Translational Sciences (NCATS), 2009)
The campaign covered roughly 16,000 compounds. About 5,700 (36%) were called active. About 24% were inconclusive and are not listed. This is one part of the list. Values without a mark were called inactive. Calls come from the whole dose curve; as a rule, active = well fitted curve in the direction sought with a large enough effect; inconclusive = small, poorly fitted or top-dose-only effect, or effect the other way; inactive = no such curve, though single readings can be large or run the other way.

Target: Cytochrome P450 1A2 (Homo sapiens) (UniProt P05177)
Assay: Cytochrome panel assay with activity outcomes
Details: recombinant CYP, pro-luciferin dealkylation, luminescence, p450-cyp1a2; series mostly up to 57.1 µM; activity, negative = inhibition: at the top concentration
% is set by controls: 0 for no effect and ±100 for the full control effect.

Cytochrome P450 1A2 (Homo sapiens), sequence (P05177 whole entry, looked up): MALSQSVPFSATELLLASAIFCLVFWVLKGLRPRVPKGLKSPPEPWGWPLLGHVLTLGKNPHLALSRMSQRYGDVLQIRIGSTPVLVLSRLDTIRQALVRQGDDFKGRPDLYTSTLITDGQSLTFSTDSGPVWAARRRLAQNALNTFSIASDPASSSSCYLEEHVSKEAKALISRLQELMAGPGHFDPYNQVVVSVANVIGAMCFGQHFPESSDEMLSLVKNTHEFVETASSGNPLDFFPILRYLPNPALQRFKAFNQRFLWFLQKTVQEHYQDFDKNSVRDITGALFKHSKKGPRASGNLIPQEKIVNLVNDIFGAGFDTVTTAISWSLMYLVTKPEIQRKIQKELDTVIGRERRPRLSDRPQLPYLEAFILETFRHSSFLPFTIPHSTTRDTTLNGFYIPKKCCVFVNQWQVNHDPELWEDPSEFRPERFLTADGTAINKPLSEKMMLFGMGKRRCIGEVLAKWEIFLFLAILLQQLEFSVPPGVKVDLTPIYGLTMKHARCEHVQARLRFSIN

Row | Structure (SMILES) | activity, negative = inhibition | AC50
1 | CCCC[C@]1(C2CCCC2)Cc2cc(OCC(=O)O)c(Cl)c(Cl)c2C1=O | -9.78% | 
2 | CCOC(=O)c1c(-c2ccccc2)cn2ccccc12 |  | 0.501 µM (active)
3 | Cc1ccc(SCC(=O)NNC(=O)C2CCCCC2)cc1 | -15.2% | 
4 | CC1CCc2c(C(=O)Nc3nccs3)csc2C1 (stereo not drawn) |  | 1 µM (active)
5 | CC(C)CN(CC(C)C)S(=O)(=O)N1CCC(C(=O)NCc2ccc(F)cc2)CC1 | -7.94% | 
6 | O=C(O)c1cscc1Cc1cccs1 | -18.8% [at 11.4 µM] | 
7 | FC(F)(F)c1ccc(N2CCN(c3cc(-c4ccccc4)nc4ncnn34)CC2)nc1 |  | 10 µM (active)
8 | C[C@@H](c1ccccc1)N1C(=O)[C@H]2[C@H]3[C@H](O)[C@H](O)C/C(=N/OCc4ccccc4)[C@H]3CC[C@@H]2C1=O | -3.77% [at 11.4 µM] | 
9 | CCCn1nc2cc(C(=O)NCc3ccc4c(c3)OCO4)ccc2c1OCC | -29.7% | 
10 | Cc1ccc(Nc2c([N+](=O)[O-])ccc3c2=NC2(CCCCC2)N=3)cc1 |  | 15.8 µM (active)
11 | Fc1cccc(C2NC(=S)NC3=C2N2CCC3CC2)c1 (stereo not drawn) | -4.29% | 
12 | COC(=O)C/C=C\[C@@H](C)[C@@H](/C=N\OC[C@@H]1O[C@H](c2ccccc2)C=C[C@@H]1Oc1ccc(OC)cc1)OC | 10.1% [at 11.4 µM] | 
13 | O=c1c(-c2ccccc2)nc2cncnc2n1-c1ccccc1 |  | 5.01 µM (active)
14 | CCc1ccc2c(-c3cccc(Cl)c3)nc(=O)n(CC)c2n1 |  | 0.126 µM (active)
15 | Cc1noc(C)c1-c1cc(Nc2ccccc2)ncn1 |  | 1.26 µM (active)
16 | CCN(CC)CC[n+]1ccc2c(C)c3[nH]c4ccccc4c3c(C)c2c1 |  | 2.51 µM (active)
17 | CC(=O)N1CCC2(CC1)CCN(C(c1ccccc1)c1ccccc1)CC2 | -3.22% | 
18 | COCC(=O)N1CCC2(CC1)CN(C(=O)Nc1ccc(OC)cc1)C2 | -5.38% | 
19 | Cc1ccc(CNC(=O)C2CC(c3ccccc3[N+](=O)[O-])=NO2)cc1 (stereo not drawn) |  | 5.01 µM (active)
20 | COc1ccc(C(C(=O)NC2CCCC2)N(Cc2ccc(F)cc2)C(=O)c2ccn[nH]2)cc1OC (stereo not drawn) | -9.89% | 
21 | COC(=O)c1c(C)oc2ccc(N(C(=O)c3ccncc3)S(=O)(=O)c3ccccc3)cc12 |  | 11.2 µM (active)
22 | O=C(CSc1nc2ccccc2s1)Nc1nccs1 |  | 2.24 µM (active)
23 | COc1ccc2[nH]cc(CCNc3ncnc4ccc(-c5ccoc5)cc34)c2c1 |  | 0.316 µM (active)
24 | C[C@@H]1CCN=C(N)S1 |  | inactive

Row | Structure (SMILES) | activity, negative = inhibition | AC50
25 | N[C@@](CC(=O)O)(Cc1ccccc1)C(=O)O | -13.4% [at 2.29 µM] | 
26 | CS(=O)(=O)N1CCC2(CCN(Cc3ccncc3)CC2)CC1 | 7% | 
27 | Cc1nn(C)c(C(=O)NNC(=S)Nc2ccc(Cl)cc2)c1[N+](=O)[O-] | -6.63% | 
28 | CC(C)CN1CC[C@@]2(CCCN(S(=O)(=O)c3ccccc3)C2)C1 |  | 25.1 µM (active)
29 | Cc1ccc(C(N)=Nc2ccccc2)cc1 | -14.7% [at 11.4 µM] | 
30 | CCn1c2ccc(Cl)cc2c2nc3ccccc3nc21 |  | 0.501 µM (active)
31 | O=C(c1cnccn1)N1CCC[C@@]2(CCN(Cc3ccncc3)C2)C1 |  | 15.8 µM (active)
32 | COC(=O)N1CCC2(CC1)CCN(C(c1ccccc1)c1ccccc1)CC2 | 1.02% | 
33 | Cc1ccc2[nH]c3nc(CCCn4ccnc4-c4ccccc4)nnc3c2c1 | -11.9% [at 11.4 µM] | 
34 | COc1ccc2c(OC)c3ccoc3nc2c1OC |  | 0.0794 µM (active)
35 | CCc1c(C)c(C#N)c2nc3ccccc3n2c1Nc1c(C)n(C)n(-c2ccccc2)c1=O | -20.2% | 
36 | CC(C)Oc1ccc(/C(O)=C2/C(=O)C(=O)N(Cc3cccnc3)C2c2ccco2)cc1 (stereo not drawn) | -5.23% | 
37 | Cc1nn(C(=O)c2cccnc2)c(C)c1Sc1ccc(Br)cc1 |  | 7.08 µM (active)
38 | CC(=O)[C@@H]1[C@@H]2C(=O)N(C3CCCCC3)C(=O)[C@@H]2C2c3ccccc3C=CN21 (stereo partly drawn) |  | 15.8 µM (active)
39 | CCCOc1ccc(C(=O)NC(=S)Nc2nc3ccc(C)cc3s2)cc1 | -9.82% | 
40 | O=C(c1ccc(Cl)c(Cl)c1)c1cc(-c2ccccn2)c(N2CCOCC2)s1 |  | 11.2 µM (active)
41 | CCn1c2ccccc2c2cc(/C=N/n3cn[nH]c3=S)ccc21 |  | 2.82 µM (active)
42 | CC(=O)N1CCC2(CC1)CN(C(c1ccccc1)c1ccccc1)C2 | 1.33% | 
43 | CCCCNC(=O)CCn1c(=S)[nH]c2cc3c(cc2c1=O)OCO3 |  | 2.51 µM (active)
44 | CN(C)c1ccc(-c2nccc(NCCN3CCOCC3)n2)cc1 |  | 1.26 µM (active)
45 | CC(=O)c1c(N2CCC(C(N)=O)CC2)nc(=S)n(-c2ccccc2)c1C | -0.743% | 
46 | O=[n+]1c2c(n([O-])c3cc(F)c(F)cc31)CCCC2 |  | 14.1 µM (active)
47 | Cc1cc2ccccc2n1CCNC(=O)c1ccccc1 |  | 4.47 µM (active)
48 | CCCNC(=O)OC[C@@H]1O[C@H](CCO/N=C(\C)CCN2CCCc3nc(C)c(C)cc32)C=C[C@@H]1Oc1ccc(OC)cc1 | 0.587% [at 11.4 µM] | 
